From PubChem
A selection: hits, their analogues and other compounds. The true share with any hit is near 3.1%.
MEKK2mut PB1 HTS: signal of MEK5 binding to mutant human MEKK2 PB1 domain. bead flow cytometry, Alexa488-MEK5 binding to MEKK2 mutant. percent response, % at 10 µM. hit rate 0.35% among 290,000; in the data active = percent response above about 24%, passing the limit was not always enough
MEKK3 PB1 HTS: MEKK3-MEK5 PB1 interaction, increase or decrease; bead-based flow cytometry, Alexa488-MEK5 binding to MEKK3; actives lie on both sides; 0 = blocked by unlabeled MEK5, 100 = vehicle; Q99759; hit rate 1.4% among 290,000; binding response (% of control), % at 10 µM;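 active = binding response more than 3 SD above or below the average of its plate-row segment, actives on both sides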;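 also: Alexa488 bead fluorescence after subtracting the streptavidin-only scavenger bead signal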
ATG4B inh: inhibitors of human ATG4B cysteine protease; hit rate 0.51% among 340,000; ATG4B cleavage of LC3-PLA2, NBD-HPC fluorescence, 1 h; AID 504462; inhibition, % at 8.33 µM; Q9Y4P1; in the data active = inhibition above about 40%
Target sequence (Q9Y4P1 whole entry, looked up): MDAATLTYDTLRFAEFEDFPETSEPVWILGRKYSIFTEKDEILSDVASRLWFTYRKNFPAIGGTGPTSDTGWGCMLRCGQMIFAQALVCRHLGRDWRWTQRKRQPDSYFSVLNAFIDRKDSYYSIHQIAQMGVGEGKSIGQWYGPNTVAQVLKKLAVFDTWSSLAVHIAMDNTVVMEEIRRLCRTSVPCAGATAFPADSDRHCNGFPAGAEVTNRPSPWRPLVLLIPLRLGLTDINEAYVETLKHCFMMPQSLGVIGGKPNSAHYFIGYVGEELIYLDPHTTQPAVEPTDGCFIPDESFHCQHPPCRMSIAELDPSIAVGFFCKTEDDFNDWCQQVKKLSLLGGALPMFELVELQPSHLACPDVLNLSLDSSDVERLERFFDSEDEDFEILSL
MEKK2wt PB1 HTS: raises or lowers MEK5 binding to wildtype human MEKK2 PB1 domain; Q9Y2U5; bead flow cytometry, Alexa488-MEK5 binding to MEKK2 WT; actives lie on both sides; binding response (% of control), % at 10 µM; hit rate 1.1% among 290,000; AID 1531; in the data active = binding response below about 67% or above about 130%
PREPL inhibitor: inhibitors of human prolyl oligopeptidase-like enzyme PREPL | Q4J6C6 | recombinant PREPL, fluorescence polarization activity-based probe | inhibition, % at 5.96 µM | hit rate 0.68% among 320,000 | AID 2751; in the data active = inhibition above about 43%;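 also: 0% = enzyme with DMSO and 100% = wells lacking enzyme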
UBC13 inh: human UBC13 polyubiquitination inhibition; P61088; UBC13 polyubiquitin chain formation, TR-FRET; inhibition, % at 20 µM; hit rate 0.47% among 330,000; in the data active = inhibition above about 45%, passing the limit was not always enough
Target sequence (P61088 whole entry, looked up): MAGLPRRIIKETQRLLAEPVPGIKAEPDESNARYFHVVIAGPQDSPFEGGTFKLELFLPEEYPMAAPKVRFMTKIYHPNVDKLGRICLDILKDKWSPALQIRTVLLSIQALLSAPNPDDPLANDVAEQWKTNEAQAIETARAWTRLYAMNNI
ATG4B confirm: ATG4B (human) inhibition, single-dose confirmed; shares compounds with ATG4B inh; ATG4B protease fluorescent substrate cleavage assay; inhibition, % at 8.33 µM; hit rate 92% among 320; in the data active = inhibition above about 39%
PLA2 counter: PLA2 (human) inhibition in ATG4B counter-screen; shares compounds with ATG4B inh; purified PLA2, NBD-C6-HPC fluorescence, 45 min; inhibition, % at 8.33 µM; hit rate 66% among 1,600; in the data active = inhibition above about 50%
Starred values were filed as active, the others as inactive; . = not tested or not shown.

SMILES	MEKK2mut PB1 HTS	MEKK3 PB1 HTS	ATG4B inh	MEKK2wt PB1 HTS	PREPL inhibitor	UBC13 inh	PLA2 counter	others
CCN1CCN(CCNC(=O)c2ccc(/C=C3\Sc4ccccc4N(Cc4ccccc4F)C3=O)cc2)CC1	2	103	4	121	-28	38	.
Cc1ccc(C(=O)NCCc2ccc(S(=O)(=O)N3CCCC3)cc2)cc1	0	100	-2	98	10	-2	.
CCOC(=O)CNC(=O)CSc1nnc(CCc2nc3ccccc3[nH]2)n1C	2	98	3	104	7	-1	.
CCOc1ccc(-n2c(SCc3ccc(C(=O)OC)o3)nc3c(c2=O)SCC3)cc1	1	107	60*	106	-6	-6	77*
Cc1ccc(F)cc1CNC(=O)c1cc(COc2ccc3ncccc3c2)on1	5	99	61*	106	-2	10	68*
Cc1ccc(C)c(S(=O)(=O)NNC(=O)c2sc(NS(=O)(=O)c3ccccc3)nc2C)c1	1	102	-8	103	2	-24	.
CN(CC(=O)NC(=O)NCc1ccccc1)CC(=O)Nc1ccc(Cl)c(Cl)c1	.	.	-50	.	6	25	.
CCCCCCOc1ccc(N2C(=O)CC(S/C(N)=N/N=C(\C)c3cccs3)C2=O)cc1 (stereo not given)	-5	93	49*	93	0	-17	5	ATG4B confirm=61*
Cc1ccc(S(=O)(=O)N(C)c2ccccc2C(=O)N2CCOCC2)cc1	10	107	-4	114	4	-12	.
O=C(Nc1ccon1)c1nc[nH]c1C(=O)N1CCN(c2ccccc2)CC1	.	.	-8	.	8	2	.
Cc1cccc(Cc2cnc(N3C(=N)SC(c4ccccc4)C3=O)s2)c1 (stereo not given)	-2	96	50*	94	28	-19	43
Cc1cccc(C)c1NC(=O)COC(=O)c1c2c(nc3ccccc13)/C(=C\c1ccc3c(c1)OCO3)CCC2	-1	96	44*	97	71*	.	16
O=C(Nc1ccccc1Cl)O/N=C/c1ccncc1	-3	92	-4	92	-4	-4	.
S=C(NCc1ccccc1)NCC1COc2ccccc2O1 (stereo not given)	3	98	53*	99	-11	1	61*
Cc1ccc(C)c(Oc2cc(NC(=O)CCCn3nc(C)c([N+](=O)[O-])c3C)cc([N+](=O)[O-])c2)c1	5	109	65*	120	6	7	64*
O=C(O)COc1ccccc1C=NNc1ccc([N+](=O)[O-])cc1S(=O)(=O)Nc1ccc(Cl)cc1	.	.	44*	.	16	-66	43	ATG4B confirm=64*
Cc1ccsc1/C=C/C1=Cc2c(sc(NC(=O)CSc3n[nH]c(N)n3)c2C#N)C(C)(C)C1	-12	93	66*	76	-40	11	52*
COc1cc(/C=N/N=C2/NC(=O)C(CC(=O)O)S2)ccc1OCc1ccc(Cl)cc1 (stereo not given)	1	108	4	102	38	-15	.
O=C(N1CCN(c2ccccc2)CC1)C12CC3CC(CC(C3)C1)C2	5	105	-11	105	25	4	.
Cc1cccnc1N1C(=O)c2ccc(C(=O)O)cc2C1=O	5	102	-10	105	3	-3	.
O=S(=O)(Nc1nc2ccccc2nc1N1CCN(c2ccccc2F)CC1)c1ccc(Cl)cc1	1	103	71*	98	-6	-4	68*
CCc1ccccc1NC(=O)c1ccc(NCCc2ccccc2)c([N+](=O)[O-])c1	-1	98	42*	102	0	-3	35
CCOC(=O)c1ccc(NC(=S)NCc2ccc(F)cc2)cc1	.	.	44*	.	19	-4	56*
Cc1nc2c(C(=O)NCCc3ccccc3Cl)c[nH]n2c(=O)c1Cl	-2	94	43*	95	12	-9	57*
COc1ccccc1NC(=O)NC1(C(=O)N2CCCCC2)CCCCC1	0	101	-15	98	4	3	.
SMILES	MEKK2mut PB1 HTS	MEKK3 PB1 HTS	ATG4B inh	MEKK2wt PB1 HTS	PREPL inhibitor	UBC13 inh	PLA2 counter	others
Cc1nc2c(o1)C(=O)c1ccccc1C2=Nc1ccccc1	.	.	2	.	.	.	.
CCN1C(=S)N[C@@H](CCc2ccccc2)C(C(=O)OC)=C1C	0	98	-6	94	16	3	.
Cc1ccc(-c2nc3ccccc3[nH]2)cc1NC(=S)NC(=O)c1ccccc1Br	-1	97	41*	96	-20	-7	61*
CCCCCC(=O)Nc1ccccc1N1CCN(c2ccccc2)CC1	1	104	41*	104	3	1	44	ATG4B confirm=51*
Cc1cc(NC(=O)COC(=O)c2ccc([N+](=O)[O-])cc2Cl)no1	.	.	5	.	12	-12	.
O=C1NC(=O)c2cc(Oc3ccc([N+](=O)[O-])cc3)ccc21	1	101	3	99	-11	-2	.
O=C1C(=O)N(C/C=C/c2ccccc2)c2ccccc21	-1	103	49*	100	-5	5	54*
Oc1ccccc1C1CCCCC1c1ccccc1 (stereo not given)	7	107	52*	106	3	.	49
CN(C)c1ccc(/C=C/c2cc[n+]([O-])cc2)cc1	13	105	.	102	7	-9	.
O=C(Nc1nc2c(cc3c4c(cccc42)CC3)s1)c1ccccc1Cl	9	101	43*	101	1	-8	45	ATG4B confirm=60*
COCCn1c(C)cc(C(=O)CSc2nc(C)nc3sc4c(c23)CCC4)c1C	3	96	57*	98	15	-1	37
Cc1ccc(C)c(NC(=S)NCCSc2ccc(Cl)cc2)c1	-2	74	15	95	1	15	.
COc1ccc(/C=C2\CCC(C3CCCC3)C2=O)cc1Cn1cccn1 (stereo not given)	0	97	68*	100	14	4	65*
COc1ccc(N2C(=O)c3ccccc3NC23CCCCC3)cc1	5	104	12	103	7	16	.
Cc1noc(C)c1COc1ccc(C(=O)OCC(=O)NCc2ccccc2Cl)cc1	-2	96	45*	94	12	3	46	ATG4B confirm=64*
CN(C)c1ccc(/C=C(\C#N)c2ccccn2)cc1	-2	99	35	104	4	-7	.
O=C(CCNS(=O)(=O)/C=C/c1ccccc1)NCCc1c[nH]c2ccccc12	-1	98	-7	93	6	8	.
FC(F)(F)c1cccc(CNC(=S)Nc2ccccc2)c1	-8	82	49*	87	13	8	61*
